KKLEB tox: reduces viability of KKLEB cystic fibrosis airway cells. KKLEB CF airway cells viability, ATPlite luminescence, overnight; stronger effect = lower value; cells stimulated with P. aeruginosa culture filtrate. activity change (cytotoxicity), % at 5 µM. 360,000 tested, 0.36% active. AID 602141;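 active means corrected activity change at or below -50% at 5 µM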
B2AR ag: human beta-2 adrenergic receptor agonism by FAP. Am2.2-beta2AR cells, FAP receptor internalization, flow cytometry. response, % (concentration not given with the values). 340,000 tested, 0.43% active. AID 504454;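 active means response above a set limit, near 3 SD of response in nonfluorescent compounds, cut at about 42% in these data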
HIF-2a inh: HIF-2a inhibition; 786-0 RCC cells HIF-2a reporter, luciferase luminescence, overnight; inhibition, % at 18.8 µM; 360,000 tested, 0.72% active; AID 624352;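 active means inhibition of the luminescence signal of 40% or more relative to plate controls, in a single-dose primary screen at 18.75 µM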
Peg3 prom inh: Peg3 promoter activity inhibition; 360,000 tested, 1.7% active; inhibition, % at 20 µM; HeLa PEG-Prom luciferase reporter, luminescence, overnight;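 active means inhibition of at least 50% at 20 µM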
TRPM1 prom inh: inhibitors of MITF-driven TRPM1 promoter in melanoma cells | AID 488899 | 330,000 tested, 0.83% active | inhibition, % at 12.5 µM | SK-MEL-5 TRPM1 promoter luciferase, 24 h;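 active means mean inhibition across replicates of 60% or more, whatever share of single replicates reaches that level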
CF NFkB inh: cystic fibrosis NF-kB activation inhibition; KKLEB NF-kB-GFP reporter, PAF-induced, GFP fluorescence overnight; inhibition, % at 5 µM; 360,000 tested, 0.86% active;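 active means at least 50% inhibition at 5 µM, scaled per plate between neutral and stimulator controls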;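 further: PAF is a Pseudomonas aeruginosa culture filtrate used as stimulus; plate controls were PAF-stimulated DMSO wells for no effect and unstimulated DMSO wells for full effect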
Mdm2-MdmX confirm: Mdm2/MdmX (human) interaction inhibition, confirmed; shares compounds with HIF-2a inh; SaOS-2 split-luciferase Mdm2/MdmX complementation, luminescence; inhibition, % at 8 µM; 740 tested, 99% active;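 active means mean inhibition of the luminescence signal across two replicates at or above 26 percent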
HIF-2a conf: confirmation of HIF-2a inhibitors; shares compounds with HIF-2a inh; 786-0 RCC cells, HIF-2a luciferase reporter luminescence, overnight; inhibition, % at 18.8 µM; 1,800 tested, 56% active; AID 651580;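 active means mean inhibition across four replicates of at least 40 percent at the single tested concentration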
HIF-1a cs: HIF-1a inhibition counter-screen for HIF-2a hits. 1,800 tested, 72% active. inhibition, % at 18.8 µM. shares compounds with HIF-2a inh. AID 651589. MiaPaCa-2 HIF-1a luciferase reporter, desferoxamine, overnight;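 active means mean inhibition of the reporter signal across four replicates at the single tested dose of 50% or more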
Starred values were filed as active, the others as inactive. This is a sample that favours compounds with a hit; in the whole collection about 2.8% have one here.

Screening CC(C)C[C@H](NC(=O)OC(C)(C)C)c1nnc(SCc2ccccc2)o1 returned KKLEB tox 16, B2AR ag -1, HIF-2a inh 16, Peg3 prom inh 15, TRPM1 prom inh -2 and CF NFkB inh -4.
`Cc1ccnc(N/C=C(/NC(=O)c2ccccc2)C(=O)N/N=C\c2ccc(F)cc2)n1` gave KKLEB tox 2, B2AR ag 0, HIF-2a inh 66*, Peg3 prom inh 16, TRPM1 prom inh 41, CF NFkB inh -2, HIF-2a conf 69* and HIF-1a cs 88*.
Cc1ccccc1NNC(=O)C(=O)NNc1ccccc1C was read as KKLEB tox 16, B2AR ag 4, HIF-2a inh 9, Peg3 prom inh 7, TRPM1 prom inh 9 and CF NFkB inh -23.
Screening COc1cccc(C(=O)Nc2cccc(C(=O)NC3=NN(c4c(Cl)cc(Cl)cc4Cl)C(=O)C3)c2)c1 returned KKLEB tox 8, B2AR ag 11, HIF-2a inh 16, Peg3 prom inh 10, TRPM1 prom inh 12 and CF NFkB inh -10.
`CCC(C)[C@H](N)C(=O)N[C@H]1CCC2C3CC=C4C[C@@H](O)CC[C@]4(C)C3CC[C@@]21C` (stereo partly drawn) gave KKLEB tox -67*, HIF-2a inh 86*, Peg3 prom inh 110*, CF NFkB inh 32, HIF-2a conf -1 and HIF-1a cs 50*.
CN(Cc1cn(Cc2cccc(Cl)c2)nn1)C1CN(Cc2cn(Cc3cccc(Cl)c3)nn2)S(=O)(=O)C1 (stereo not drawn) was read as HIF-2a inh 4.
Screening CCN(CC)CCCN=C1N[C@@H](c2cccc(F)c2)C(C(=O)OC)=C(C)N1Cc1ccccc1 returned KKLEB tox -13, B2AR ag 66*, HIF-2a inh 8, Peg3 prom inh 97*, TRPM1 prom inh 94*, CF NFkB inh 16 and Mdm2-MdmX confirm 102*.
For COc1cc(NC(=O)c2cnc(N)s2)cc(C(=O)Nc2cccc(C(F)(F)F)c2)c1 the results were KKLEB tox -2, HIF-2a inh -206, Peg3 prom inh -50 and CF NFkB inh 12.
For Cc1cccc(C)c1-n1nnnc1C1(C)CCC(=O)N1Cc1cccs1 (stereo not drawn) the results were HIF-2a inh 0.
Screening CCN1CCCC1CNC(=O)C1CCN(Cc2nc(-c3cccc(Br)c3)oc2C)CC1 (stereo not drawn) returned KKLEB tox -22, B2AR ag 18, HIF-2a inh 66*, Peg3 prom inh 91*, TRPM1 prom inh 59, CF NFkB inh 20, HIF-2a conf 19 and HIF-1a cs 104*.
For CCOC(=O)C1=C(O)/C(=C/c2cn(CC(=O)NCC3CCCO3)c3ccccc23)SC1=Nc1ccc(C)cc1 (stereo not drawn) the results were KKLEB tox -56*, B2AR ag 10, HIF-2a inh -19, Peg3 prom inh 59*, TRPM1 prom inh 88*, CF NFkB inh 58* and Mdm2-MdmX confirm 86*.
For Cn1cc(CN2CCC(C(=O)NC(c3ccc(F)cc3)c3ccc4ccccc4n3)CC2)c2ccccc21 (stereo not drawn) the results were KKLEB tox 0, HIF-2a inh 92*, Peg3 prom inh 101*, CF NFkB inh 7, HIF-2a conf -3 and HIF-1a cs 106*.
`O=[N+]([O-])c1ccc(Sc2cccc3cccnc23)c([N+](=O)[O-])c1` gave KKLEB tox -6, B2AR ag 18, HIF-2a inh 17, Peg3 prom inh 97*, TRPM1 prom inh 76*, CF NFkB inh -22 and Mdm2-MdmX confirm 83*.
`O=C(CNC(=O)c1ccccc1)NCCc1ccc(O)c(O)c1` gave KKLEB tox 0, B2AR ag -3, HIF-2a inh 2, Peg3 prom inh 13, TRPM1 prom inh 2 and CF NFkB inh -24.
CCCCC[C@H](C)N1C[C@@H](COCc2ccccc2)Oc2cc(N3CCC[C@@H]3COC)ccc2S1(=O)=O was read as HIF-2a inh -3.
CC1=C(C(=O)N(C(C)C)C(C)C)CC(CC(=O)NCC2CCCCC2)C(=O)N1Cc1ccc(C(C)(C)C)cc1 (stereo not drawn) was read as HIF-2a inh -60.
Screening CCNc1nc(C)c2cc(Br)c(=O)n(CC)c2n1 returned KKLEB tox -44, B2AR ag 8, HIF-2a inh 55*, Peg3 prom inh 44, TRPM1 prom inh 14, CF NFkB inh 33, HIF-2a conf 39 and HIF-1a cs 46.
`Cc1cccc(CN2CCN([C@@H]3CS(=O)(=O)N[C@H]3COCc3ccccc3)CC2)c1` gave KKLEB tox -5, HIF-2a inh 8, Peg3 prom inh -10 and CF NFkB inh -24.
Screening Cc1cc(C)c(C(=O)c2cccs2)c(C)c1 returned KKLEB tox 12, B2AR ag -7, HIF-2a inh 11, Peg3 prom inh -17, TRPM1 prom inh 7 and CF NFkB inh -42.
Screening O=C(NCCc1ccccc1)C(c1cccs1)N(C(=O)CCl)c1ccc(Cl)cc1 (stereo not drawn) returned KKLEB tox -89*, B2AR ag -59, HIF-2a inh 92*, Peg3 prom inh 109*, TRPM1 prom inh 86*, CF NFkB inh 105*, Mdm2-MdmX confirm 103*, HIF-2a conf 97* and HIF-1a cs 108*.
`Nc1ccccc1C#CC(=O)c1ccccc1` gave KKLEB tox -85*, B2AR ag 44*, HIF-2a inh 89*, Peg3 prom inh 104*, TRPM1 prom inh 93*, CF NFkB inh 89*, Mdm2-MdmX confirm 103*, HIF-2a conf 57* and HIF-1a cs 105*.
`CC1(C(=O)NS(=O)(=O)c2ccccc2Cl)CCN1C(=O)CCc1cccs1` (stereo not drawn) gave KKLEB tox -5, HIF-2a inh -8, Peg3 prom inh 0 and CF NFkB inh -18.
For O=C(Nc1ccc(NC(=O)c2ccco2)cc1)c1ccc2c(c1)OCCO2 the results were KKLEB tox 11, B2AR ag 0, HIF-2a inh 46*, Peg3 prom inh -37, TRPM1 prom inh 19, CF NFkB inh 10, HIF-2a conf 69* and HIF-1a cs 11.
